From publication PMC4336329 (PLoS ONE, 2015) come the findings set out here.

The structures appear in SMILES notation. In all, about 310,000 compounds went through this assay and about 14,000 (4.5%) showed an effect of 50% or more. The effect is printed as a negative number. Shown is part of a subset that was picked to be rich in strong results.
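Further: peak tail current of the secondary pulse compared with the same well before compound.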

Chain of human ether-à-go-go-related gene (hERG) potassium channel (Q12809 whole entry, looked up): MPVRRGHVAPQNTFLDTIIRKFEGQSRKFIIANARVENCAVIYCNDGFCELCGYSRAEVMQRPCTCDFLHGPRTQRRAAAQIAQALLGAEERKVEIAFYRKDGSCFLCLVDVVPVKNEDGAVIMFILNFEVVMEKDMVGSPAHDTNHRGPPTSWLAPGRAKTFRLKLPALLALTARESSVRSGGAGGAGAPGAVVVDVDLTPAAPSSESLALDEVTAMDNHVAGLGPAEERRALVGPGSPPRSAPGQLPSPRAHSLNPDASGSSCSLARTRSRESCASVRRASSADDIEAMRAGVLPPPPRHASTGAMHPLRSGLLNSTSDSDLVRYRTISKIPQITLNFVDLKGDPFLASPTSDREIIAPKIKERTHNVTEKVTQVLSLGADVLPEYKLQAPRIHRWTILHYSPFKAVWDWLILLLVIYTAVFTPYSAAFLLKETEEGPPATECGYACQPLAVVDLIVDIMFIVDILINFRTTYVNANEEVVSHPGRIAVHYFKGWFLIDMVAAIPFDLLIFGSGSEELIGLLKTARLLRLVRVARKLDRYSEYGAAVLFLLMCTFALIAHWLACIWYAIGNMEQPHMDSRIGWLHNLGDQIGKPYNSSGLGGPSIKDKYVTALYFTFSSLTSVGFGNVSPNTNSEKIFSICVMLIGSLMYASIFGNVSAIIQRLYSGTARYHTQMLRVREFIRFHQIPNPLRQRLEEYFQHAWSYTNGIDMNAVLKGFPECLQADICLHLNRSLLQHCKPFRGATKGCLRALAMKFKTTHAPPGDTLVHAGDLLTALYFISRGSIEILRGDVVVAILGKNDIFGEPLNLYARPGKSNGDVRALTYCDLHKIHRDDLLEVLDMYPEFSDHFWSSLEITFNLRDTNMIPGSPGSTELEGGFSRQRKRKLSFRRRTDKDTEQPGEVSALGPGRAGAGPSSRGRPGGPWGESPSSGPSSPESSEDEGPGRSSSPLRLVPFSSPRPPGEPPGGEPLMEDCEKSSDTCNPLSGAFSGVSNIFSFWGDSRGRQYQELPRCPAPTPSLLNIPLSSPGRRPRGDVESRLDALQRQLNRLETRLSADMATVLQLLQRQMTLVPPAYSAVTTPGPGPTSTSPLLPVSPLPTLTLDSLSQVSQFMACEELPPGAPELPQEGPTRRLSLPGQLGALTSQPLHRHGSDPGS

The experiment addresses human ether-à-go-go-related gene (hERG) potassium channel (human, UniProt Q12809). The experiment in a line: primary screen, population patch clamp on CHO cells stably expressing hERG; higher = less effect of the substance.
Consider `Cc1cc(C)c(NC(=O)CCCN2CCOCC2)c(C)c1`, for which the “hERG current change (%, negative = inhibition) at 10uM” value is 13.1%. The result for `O=C(O)COCC(=O)N1CCc2c([nH]c3ccccc23)C1C(F)(F)F` (stereo not shown) reads 2.14%.

Consider `O=C(NCCNc1ccc([N+](=O)[O-])cc1)c1cc(F)c(F)cc1Cl`, for which the “hERG current change (%, negative = inhibition) at 10uM” value is given as -45.1%. The result for `Cc1sc(NC(=O)c2sc3nc4c(C)cccc4cc3c2N)c(C#N)c1C` reads 8.29%; that for `Cc1ccc(NC(=O)Cc2noc3ccccc23)c(C)c1`, 11.2%; that for `N=c1c(C(=O)NCc2ccc3c(c2)OCO3)cc2c(=O)n3ccccc3nc2n1Cc1cccnc1`, -80.4%. The result for `COc1cc(OC)cc(C(=O)NCC2CCCN(Cc3cccc(C(C)=O)c3)C2)c1` (stereo not shown) reads -25.3%. As for `CCOc1ccc(/C=C(\C#N)C(=O)c2c(C)[nH]c3ccccc23)cc1OC`, the “hERG current change (%, negative = inhibition) at 10uM” value is on record as -4.5%. As for `Oc1ccc(-c2cc(-c3ccc(O)cc3)nc(-c3ccccc3)n2)cc1`, the “hERG current change (%, negative = inhibition) at 10uM” value was found to be 20.1%. The result for `C/C(=N\NC(=O)c1cccc(S(=O)(=O)N2CCCC2)c1)c1ccncc1` reads -1.9%; that for `C=CCNc1oc(-c2ccco2)nc1S(=O)(=O)c1ccccc1`, -4.58%; that for `CN(C)C1=NC[C@H](Cc2ccccc2)N1CC1CCCCC1`, -14.6%. The result for `O=C(NCC(c1cccs1)N1CCOCC1)c1cc(-c2ccccn2)nc2ccccc12` (stereo not shown) reads -23%. The result for `O=C(NCCc1ccc(Cl)cc1)C1CCN(c2cnccn2)CC1` reads -35.3%; that for `CSc1nnc(C)c(=O)n1COC(=O)c1ccc(S(=O)(=O)N2CCCC2)cc1`, -22.8%; that for `O=C(NCC(c1ccco1)N1CCCCC1)c1cccc(S(=O)(=O)Nc2ccccc2Cl)c1` (stereo not shown), -2.33%.

Turning to `CCN1CCN(c2cc(C)c3cc(NC(=O)CCC(=O)Nc4ccc(OC)c(OC)c4)ccc3n2)CC1`, the “hERG current change (%, negative = inhibition) at 10uM” value is reported as 4.85%. The result for `CCOC(=O)C1CCCN(Cc2nc(N)nc(Nc3ccccc3OC)n2)C1` (stereo not shown) reads -70.8%; that for `CC1(C)COC(Nc2ccc(Cl)cc2)=N1`, -35.8%; that for `CC(C)Cc1ccc(CN2CCC(n3nccc3NC(=O)C3CCCC3)CC2)cc1`, -72.4%. With `CC(C)Cn1c(=S)[nH]c2ccccc2c1=O`, the “hERG current change (%, negative = inhibition) at 10uM” value was 22%. The result for `CCC1CCCCN1CCCNC(=O)C(C)n1nc(C)c2sc3ccccc3c2c1=O` (stereo not shown) reads -69.8%.

As to `CCCCn1c(=O)c(CCC(=O)OCC(=O)NC(=O)NCCC(C)C)nc2ccccc21`, the “hERG current change (%, negative = inhibition) at 10uM” value is listed as -9.31%. As for `COc1ccc(Nc2cc(C)c3ccc(O)cc3n2)cc1`, the “hERG current change (%, negative = inhibition) at 10uM” value was -58.4%. The result for `COc1ccc(CN(C)C(=O)C(Cc2ccccc2)NC(=O)c2ccccc2)c(OC)c1` (stereo not shown) reads -13.5%. The result for `CCC(CC)CN1C(Nc2ccccc2)=NC[C@@H]1CC(C)C` reads -58.2%; that for `Br.CCn1c(=N)n(CC(=O)c2ccc(Br)s2)c2ccccc21`, -69.3%. In the case of `O=C(COC(=O)c1cnccn1)NCc1ccc(Cl)cc1`, the “hERG current change (%, negative = inhibition) at 10uM” value is on record as -3.54%. In the case of `COc1ccc(/C=C/C(=O)C2CC2)cc1Cn1nc(C)c([N+](=O)[O-])c1C`, the “hERG current change (%, negative = inhibition) at 10uM” value is listed as -14.6%. The result for `CC/C=C/C(=O)N1CC2(CC(c3cccc(NC(=O)COc4ccc(Cl)cc4)c3)=NO2)C[C@H]1C(N)=O` (stereo partly shown) reads -64.7%; that for `COC(=O)[C@H](CCSC)NC(=O)c1cc2c(cn1)[nH]c1ccccc12`, 0.117%.

Take `CCOC(=O)c1ccc(CC2SC(N)=NC2=O)cc1` (stereo not shown): the “hERG current change (%, negative = inhibition) at 10uM” value was 2.63%.

In the case of `Cc1cc(C)nc(NC(=O)CSc2nc3ccccc3s2)n1`, the “hERG current change (%, negative = inhibition) at 10uM” value was 2.88%.

As for `COc1ccc2nc(SC)cc(C)c2c1`, the “hERG current change (%, negative = inhibition) at 10uM” value is 16.5%. Consider `Cc1ccc(S(=O)(=O)NNC(=O)c2cnn(-c3ccccc3)c2-n2cccc2)cc1`, for which the “hERG current change (%, negative = inhibition) at 10uM” value was -15%. Regarding `O=c1c2ccccc2nc2c3ccccc3c(NCCN3CCOCC3)nn12`, the “hERG current change (%, negative = inhibition) at 10uM” value is recorded as -72.2%. The result for `COc1cc(/C=N\Nc2nc3ccccc3[nH]2)cc(OC)c1OC` reads -19.8%; that for `COc1cc2ncnc(NCc3ccc(C)cc3)c2cc1OC`, -0.937%; that for `CC(C)(C)OC(=O)NNc1c2ccccc2nc2ccccc12`, -27.7%. The result for `Cc1ccc2c(c1)C1CN(C)CCC1N2C(=O)/C(C#N)=C/c1ccc2c(c1)OCO2` (stereo not shown) reads -21.2%; that for `CC(Oc1cccc(Cl)c1)C(=O)Nc1ccc([N+](=O)[O-])cn1` (stereo not shown), -62.2%. With `CCOc1ccc(-c2c(C(=O)N/N=C(\C)c3cccs3)nnn2-c2nonc2N)cc1`, the “hERG current change (%, negative = inhibition) at 10uM” value was 12.9%.

Take `CCOC(=O)C1CCCN(Cc2c(Cl)cccc2Cl)C1` (stereo not shown): the “hERG current change (%, negative = inhibition) at 10uM” value is -6.47%.

On to `Cc1cc(C)cc(-c2nnc(SCc3ccc(C(=O)O)cc3)o2)c1`, for which the “hERG current change (%, negative = inhibition) at 10uM” value was -74%.

Turning to `CCCc1nnc(NC(=O)CCC(=O)NCc2ccccc2OC)s1`, the “hERG current change (%, negative = inhibition) at 10uM” value was 21.4%.

As to `Cc1ccc(C)c(CN2C(=O)CSc3ccc(C(=O)NCCN4CCOCC4)cc32)c1`, the “hERG current change (%, negative = inhibition) at 10uM” value is listed as 14.6%.
